A short description of assay [1]: survival rescue of mitochondrial mutant cells in low glucose, primary screen, MELAS cybrids, Rieske KO mouse fibroblasts, CellTiter-Glo (AID 1508586;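 active = mean z-score across replicates of 1.96 or higher in either the MELAS or the Rieske mutant cell line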;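 note: test concentration not given here; z relative to plate mean and SD of compound and empty wells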). For orientation: ATP-based viability assays read luminescence as a measure of living cells.
The nature of assay [2]: viability rescue of complex I mutant cybrids, primary screen, cell-based, galactose medium, ATP luminescence (AID 1645843).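 Note: positive z means more ATP and so rescue of galactose-driven cybrid death.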 The note with it: complex I mutant cybrid cells, 72 h, stronger effect = higher value.
Where [3] appears, read: MELAS cybrid survival, CellTiter-Glo 48 h, stronger effect = higher value.
The mark [4] stands for this setting: Rieske KO mouse fibroblast survival, CellTiter-Glo 72 h.

Each structure is given as a SMILES string. Calls of active or inactive are those of the source.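 Rule for the calls, unless noted: active = z-score of at least 1.8 in each of two replicates, scored against plate mean and spread of sample wells; inactive = the rest.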

Regarding `O=C(Cn1cnc2ccccc21)N1CCc2c(cc(-c3cccc(Cl)c3)c(=O)n2CC2CC2)C1`, the figures for the z-score in assay [1] (setting [3]), in assay [1] (setting [4]) and in assay [2] were 0.334 (inactive), -0.586 and -0.315 (inactive), respectively.
For the compound `COC(=O)CCN1CC(OCc2cccc(OC)c2)CN(C(=O)CCc2cccs2)CC1=O` (stereo not drawn), the results for the z-score in assay [1] (setting [3]), in assay [1] (setting [4]) and in assay [2] were -0.467 (inactive), -0.256 and 0.52 (inactive), respectively.
Take `CC(C)[C@@H]1NC(=O)[C@H]2CN(C(=O)c3ccccc3Cl)CCN2C1=O`: the z-score was -0.296 (inactive) in assay [1] (setting [3]), -0.445 in assay [1] (setting [4]) and 1.57 (inactive) in assay [2].
`CC(C)N1CC(OCc2ccc(F)cc2)CN(C(=O)c2ccc(C#CC(C)(C)O)o2)CC1=O` (stereo not drawn): the figures for the z-score in assay [1] (setting [3]), in assay [1] (setting [4]) and in assay [2] were -0.3 (inactive), -0.177 and 0.06 (inactive), respectively.
With `CCCCc1ncc(CN2CCc3c(cc(-c4ccncc4)c(=O)n3C/C=C/c3ccccc3)C2)[nH]1`, the z-score is -0.405 (inactive) in assay [1] (setting [3]), -0.0119 in assay [1] (setting [4]) and -0.41 (inactive) in assay [2].
Turning to `COCCn1c(C(=O)OC)c(NC(=O)c2ccco2)c2cc(NC3CCc4ccccc4C3)cnc21` (stereo not drawn), the z-score in assay [1] (setting [3]) was 9.06 (active); in assay [1] (setting [4]), -2; in assay [2], -1.68 (inactive).
For `COC(=O)c1c(NC(=O)CCc2ccccc2)c2cc(NC(C)C(C)(C)O)cnc2n1C` (stereo not drawn), the values for the z-score in assay [1] (setting [3]), in assay [1] (setting [4]) and in assay [2] were -1.19 (inactive), -0.398 and -0.305 (inactive), respectively.
With `CCc1nc(CNc2cc(C(=O)Nc3ccc4c(c3)CCC4)cc(S(=O)(=O)NC)c2)c(C)[nH]1`, the figures for the z-score in assay [1] (setting [3]), in assay [1] (setting [4]) and in assay [2] were -0.12 (inactive), -0.343 and 0.065 (inactive), respectively.
In the same order, the values of `CN(C)C1CCN(C(=O)c2cc(-c3ccccc3)cc(S(=O)(=O)N3CCSCC3)c2)C1` (stereo not drawn) are 0.666 (inactive), 0.00446 and 0.465 (inactive).
On to `COC(=O)CCN1CC(OCc2ccncc2)CN(C(=O)Cc2c(F)cccc2Cl)CC1=O` (stereo not drawn), for which the z-score is -0.399 (inactive) in assay [1] (setting [3]), 0.103 in assay [1] (setting [4]) and 1.43 (inactive) in assay [2].
With `CC(C)Cn1nc(C(=O)N2CCCC2)c2c1CCC(NCCc1cccs1)C2` (stereo not drawn), the z-score in assay [1] (setting [3]) is -0.0921 (inactive); in assay [1] (setting [4]) it was -0.284; in assay [2] it was 0.555 (inactive).
As for `CCN(CC)C(=O)c1cc(-c2ccc(C)s2)cc(S(=O)(=O)N2CCOCC2)c1`, the z-score in assay [1] (setting [3]) was -0.0477 (inactive); in assay [1] (setting [4]) it was 0.74; in assay [2], -0.44 (inactive).
On to `Cn1c2c(cc(Cc3ccccc3F)c1=O)CN(C(=O)c1ccc(C#CC(C)(C)O)o1)CC2`, for which the values for the z-score in assay [1] (setting [3]), in assay [1] (setting [4]) and in assay [2] were -0.447 (inactive), 0.668 and -0.48 (inactive), respectively.
As to `COc1cc(CN2CC(=O)N(CC3CCOCC3)CC(OCc3ccccn3)C2)cc2c1OCO2` (stereo not drawn), the z-score in assay [1] (setting [3]) is -0.369; in assay [1] (setting [4]) it was 4.95; in assay [2] it was -1.33 (inactive).
For `COCCN1C(=O)N(C2Cc3ccccc3C2)C(=O)C12CCN(Cc1cnn(C)c1C)CC2`, the z-score was -0.225 (inactive) in assay [1] (setting [3]), -0.00202 in assay [1] (setting [4]) and 1.21 (inactive) in assay [2].
On to `Cc1cc(-c2cc3c(n(C)c2=O)CCN(Cc2c(C)nc4sccn24)C3)ccc1F`, for which the z-score in assay [1] (setting [3]) was -0.189 (inactive); in assay [1] (setting [4]), 0.11; in assay [2] it was 0.27 (inactive).
Taken in the same sequence, the figures for `C[C@H]1NC(=O)[C@@H]2C[C@H](NC(=O)c3cnn(-c4ccccc4)c3C(F)(F)F)CN2C1=O` were 0.896 (inactive), -0.434 and -1.26 (inactive).
As for `CC(C)CCN1C(=O)N(C(C)C)C(=O)C12CCN(Cc1ccc(CN3CCCCC3)s1)CC2`, the z-score was -0.0425 (inactive) in assay [1] (setting [3]), -0.0124 in assay [1] (setting [4]) and 1.27 (inactive) in assay [2].
As to `O=C1N[C@H](CO)C(=O)N2CCN(C(=O)c3ccc(F)cc3)C[C@H]12`, the z-score in assay [1] (setting [3]) was 1.91 (inactive); in assay [1] (setting [4]), -0.948; in assay [2] it was -0.325 (inactive).
As for `Cn1nc(C(=O)NCc2cccnc2)c2c1CCN(Cc1ccc3c(c1)Cc1ccccc1-3)C2`, the z-score was -0.134 (inactive) in assay [1] (setting [3]), -0.0827 in assay [1] (setting [4]) and 0.125 (inactive) in assay [2].
For `CN1C(=O)N(CCCc2ccncc2)C(=O)C12CCN(C1CCSCC1)CC2`, the results for the z-score in assay [1] (setting [3]), in assay [1] (setting [4]) and in assay [2] were -0.208 (inactive), -0.033 and 1.08 (inactive), respectively.
As to `Cc1noc(C)c1CC(=O)N1CCc2c(c(C(=O)N3CCOCC3)nn2CCCc2ccccc2)C1`, the z-score in assay [1] (setting [3]) is 0.975 (inactive); in assay [1] (setting [4]), -0.571; in assay [2], -0.895 (inactive).
For `COc1cccc(-c2cc3c(n(Cc4ccccn4)c2=O)CCN(C(=O)c2csc(C)n2)C3)c1`, the z-score is -0.876 in assay [1] (setting [3]), 3.95 in assay [1] (setting [4]) and -0.495 (inactive) in assay [2].
Take `Cc1onc(-c2ccccc2)c1C(=O)N1CC(=O)N(Cc2ccccc2)CC(OCC2CC2)C1` (stereo not drawn): the z-score in assay [1] (setting [3]) is 0.442 (inactive); in assay [1] (setting [4]) it was -0.273; in assay [2], -1.6 (inactive).
As to `COc1ccc(C[C@@H]2NC(=O)[C@H]3CN(C(=O)Oc4ccc(Cl)cc4)CCN3C2=O)cc1`, the results for the z-score in assay [1] (setting [3]), in assay [1] (setting [4]) and in assay [2] were -0.205 (inactive), 0.551 and -1.58 (inactive), respectively.
Taken in the same sequence, the figures for `Cc1ccc(-c2cc(C(=O)N3CCC[C@H]3CO)cc(S(=O)(=O)N3CCOCC3)c2)s1` were -0.348 (inactive), 1.18 and -0.415 (inactive).
Regarding `CN(Cc1cscn1)C(=O)c1nn(CC2CC2)c2c1CN(C(=O)Cn1cnc3ccccc31)CC2`, the z-score is 0.533 (inactive) in assay [1] (setting [3]), -0.0924 in assay [1] (setting [4]) and -0.19 (inactive) in assay [2].
In the case of `CC(C)CNC(=O)[C@@H]1C[C@H](CN2CCOCC2)CN(Cc2nccn2C)C1`, the z-score was 0.0237 (inactive) in assay [1] (setting [3]), 0.267 in assay [1] (setting [4]) and 0.2 (inactive) in assay [2].
As to `COC1CN(Cc2cn(C)c3ccccc23)CC(=O)N(Cc2ccccc2)C1` (stereo not drawn), the z-score in assay [1] (setting [3]) is -0.128 (inactive); in assay [1] (setting [4]), -0.0158; in assay [2], 0.47 (inactive).
In the case of `CC(C)N1C(=O)N(C)C2(CCN(Cc3ccc4c(c3)Cc3ccccc3-4)CC2)C1=O`, the z-score in assay [1] (setting [3]) is -0.247 (inactive); in assay [1] (setting [4]), -0.55; in assay [2], 0.225 (inactive).
Taken in the same sequence, the figures for `CCOC(=O)c1nn(CCc2ccc(OC)cc2)c2c1CN(Cc1cccn1-c1ccccn1)CC2` were -0.341 (inactive), 0.052 and -1.34 (inactive).
In the same order, the values of `CCCCNC(=O)[C@@H]1C[C@H](CN2CCOCC2)CN(Cc2ccccc2)C1` are -0.071 (inactive), -0.282 and -0.205 (inactive).
As for `CC(C)CCN1C(=O)N(CCN(C)C)C(=O)C12CCN(Cc1cn(C)c3ccccc13)CC2`, the figures for the z-score in assay [1] (setting [3]), in assay [1] (setting [4]) and in assay [2] were -0.333 (inactive), -0.689 and 0.81 (inactive), respectively.
Taken in the same sequence, the figures for `CN1CCCc2cc(C(=O)N3CC(=O)N(Cc4ccccc4)CC(OCc4ccccn4)C3)ccc21` (stereo not drawn) were -0.626 (inactive), -0.731 and 0.21 (inactive).
For the compound `O=C1CCCc2occ(C(=O)N3CC(=O)N(Cc4ccccc4)CC(OCc4ccccn4)C3)c21` (stereo not drawn), the values for the z-score in assay [1] (setting [3]), in assay [1] (setting [4]) and in assay [2] were -0.412 (inactive), -0.733 and 2.83 (inactive), respectively.
Taken in the same sequence, the figures for `COCCCN1C(=O)N(Cc2ccccc2)C(=O)C12CCN(Cc1ccc(-c3ccco3)cc1)CC2` were 0.678 (inactive), 0.032 and -1.64 (inactive).

The values are drawn from PubChem BioAssay.
